Beta apoptosis: beta cell apoptosis inhibition; INS-1E cytokine-induced death, ATP luminescence, 48 h; percent of positive-control rescue, neutral wells zero; protection from apoptosis, % (no concentration beside the values); hit rate 0.8% among 300,000;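 active = Every replicate reaches about 75%, or at least half do and their mean reaches it too, limit read from the data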;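 also: 0% = cytokine-treated negative control wells and 100% = positive control rescue; higher means more ATP so stronger rescue from cytokine killing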
Gli-Sufu antag: antagonists of Gli-Sufu signaling | inhibition, % at 5 µM | Sufu-KO-LIGHT fibroblasts, Gli luciferase reporter luminescence | hit rate 0.74% among 340,000;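 active = inhibition above about 55%, limit read from the data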;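 also: 0% = DMSO-treated cells and 100% = wells with medium but no cells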
Mdm2-MdmX inh: inhibitors of human Mdm2/MdmX interaction. O15151+Q00987. SaOS-2 split-luciferase Mdm2/MdmX complementation, luminescence. inhibition, % at 8 µM. hit rate 3% among 330,000;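 active = inhibition of at least 50% at 8 µM in the primary screen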
Target sequence (O15151 whole entry, looked up): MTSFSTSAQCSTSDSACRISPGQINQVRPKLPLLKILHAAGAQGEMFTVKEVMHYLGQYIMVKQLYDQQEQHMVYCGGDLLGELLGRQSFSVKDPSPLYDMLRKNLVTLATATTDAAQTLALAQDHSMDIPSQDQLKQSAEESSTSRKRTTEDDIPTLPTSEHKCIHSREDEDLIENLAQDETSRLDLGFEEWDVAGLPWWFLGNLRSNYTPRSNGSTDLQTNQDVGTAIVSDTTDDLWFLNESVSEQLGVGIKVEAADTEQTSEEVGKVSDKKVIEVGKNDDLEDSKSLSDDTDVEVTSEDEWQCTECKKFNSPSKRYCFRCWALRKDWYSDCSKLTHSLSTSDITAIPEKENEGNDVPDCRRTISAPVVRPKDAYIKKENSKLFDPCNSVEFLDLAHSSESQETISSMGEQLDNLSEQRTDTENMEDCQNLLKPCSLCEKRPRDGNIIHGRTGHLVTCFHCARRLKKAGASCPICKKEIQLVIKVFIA
Target sequence (Q00987 whole entry, looked up): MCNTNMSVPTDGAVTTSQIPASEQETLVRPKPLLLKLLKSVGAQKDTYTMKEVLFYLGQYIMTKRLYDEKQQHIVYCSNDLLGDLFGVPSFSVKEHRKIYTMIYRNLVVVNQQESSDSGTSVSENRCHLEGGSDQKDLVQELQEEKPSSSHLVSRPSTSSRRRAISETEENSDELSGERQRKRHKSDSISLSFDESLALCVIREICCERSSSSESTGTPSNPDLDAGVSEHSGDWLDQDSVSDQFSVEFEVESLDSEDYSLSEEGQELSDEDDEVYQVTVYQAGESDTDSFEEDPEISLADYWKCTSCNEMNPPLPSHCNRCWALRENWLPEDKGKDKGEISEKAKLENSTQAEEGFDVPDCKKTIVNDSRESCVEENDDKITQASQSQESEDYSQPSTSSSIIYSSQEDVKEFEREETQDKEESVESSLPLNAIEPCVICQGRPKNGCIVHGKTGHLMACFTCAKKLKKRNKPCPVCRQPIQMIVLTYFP
Jurkat NFkB inh: inhibitors of the PMA/ionomycin-induced NF-kB reporter in Jurkat cells. PMA/ionomycin-induced NF-kB luciferase reporter, luminescence. inhibition, % at 4 µM. hit rate 0.53% among 330,000. AID 435003; in the data active = inhibition above about 50%
697 NFkB inh: inhibitors of the PMA/ionomycin-induced NF-kB reporter in 697 B cells | 697 B-cell NF-kB luciferase reporter, 16 h | hit rate 0.33% among 330,000 | inhibition, % at 4 µM; in the data active = inhibition above about 35%
Jurkat NFkB conf: inhibitors of the PMA/ionomycin-induced NF-kB reporter in Jurkat cells, retest. inhibition, % at 4 µM. Jurkat NF-kB luciferase, 16 h. AID 435020. shares compounds with Jurkat NFkB inh. hit rate 27% among 2,700;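 active = inhibition reaching about 45% at 4 µM in either replicate, limit read from the data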;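 also: plate controls were PMA/ionomycin stimulated DMSO wells for no effect and unstimulated DMSO wells for full effect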
697 NFkB conf: inhibitors of the PMA/ionomycin-induced NF-kB reporter in 697 B cells, retest. shares compounds with 697 NFkB inh. 697 B-cell NF-kB luciferase, 16 h. inhibition, % at 4 µM. hit rate 35% among 2,000; in the data active = inhibition mostly above about 28%, no sharp cut-off; inactive = mostly below about 22%
Mdm2 MdmX conf: human Mdm2/MdmX binding inhibition, confirmed | shares compounds with Mdm2-MdmX inh | luminescent assay | inhibition, % at 8 µM | hit rate 55% among 10,000; in the data active = inhibition above about 40%
Full FLuc ctr: counter-screen for Mdm2/MdmX inhibitors: full-length luciferase; shares compounds with Mdm2-MdmX inh; SaOS-2 full-length luciferase counterscreen, luminescence; inhibition, % at 8 µM; hit rate 77% among 6,200;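 active = mean inhibition at 8 µM reaching about 37%, which flags the compound as non-specific, limit read from the data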;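 also: p53-null SaOS-2 cells with luciferase driven by a doxycycline-inducible promoter; compound on cells about two nights before reading with doxycycline added after day one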
Numbers without * were called inactive; i = inactive; x = no result given. A selection: hits, their analogues and other compounds. The true share with any hit is near 4%.

SMILES | Beta apoptosis | Gli-Sufu antag | Mdm2-MdmX inh | Jurkat NFkB inh | 697 NFkB inh | Jurkat NFkB conf | Mdm2 MdmX conf | Full FLuc ctr | others
CC(NC(=O)c1ccccc1NC(=O)CN1CCc2ccccc2C1)c1ccccc1 (configuration not stated) | -3 | 24 | -11 | 8 | -5 | x | x | x
Cc1nn(-c2ccccc2)nc1C(=O)NNC(=O)c1ccc(C(F)(F)F)cc1 | -4 | 8 | -24 | -14 | -11 | x | x | x
O=C(NCc1cccnc1)c1ccc(NS(=O)(=O)c2ccccc2)cc1 | -3 | -3 | 10 | 18 | 7 | x | x | x
Fc1ccccc1/C=N/NC(=S)Nc1ccc(Cl)cc1Cl | 13 | -6 | 80* | 53* | -29 | -79 | 72* | 90*
COc1ccc(C(=O)N2CCc3c([nH]c4ccccc34)C2C(F)(F)F)cc1 (configuration not stated) | -1 | -2 | 26 | 9 | 0 | x | x | x
COC(=O)c1[nH]c2ccc(F)cc2c1NS(=O)(=O)c1ccc(OC)cc1 | 7 | 2 | 57* | 66* | -44 | 47* | 58* | 62*
O=c1c2ccccc2nc(-c2ccc(Cl)cc2)n1C1CCS(=O)(=O)C1 (configuration not stated) | 5 | 11 | -12 | 10 | 19 | x | x | x
CCOCCCNC(=O)c1ccc2c(c1)N=C(CC)c1cc(Br)ccc1S2 | 30 | 41 | 66* | 78* | -251 | 55* | 60* | 113* | 697 NFkB conf=14
CCCc1nnc(SCC(=O)N2CCCCC2C)n1CCOC (configuration not stated) | -4 | -23 | 8 | -1 | -1 | x | x | x
Cc1ccc(C(=O)O/N=C(\N)c2ccccn2)c(Cl)c1 | x | 48 | 96* | 65* | -8 | 79* | 89* | 20
CN[C@H]1CCc2cc(OC)c(OC)c(OC)c2-c2ccc(OC)c(=O)cc21 | 60 | 45 | 68* | 72* | -330 | 66* | 56* | 104* | 697 NFkB conf=-210
Cc1ccc(N2C(=O)c3cccc4c(N)ccc(c34)C2=O)c2cccnc12 | 23 | 41 | 62* | 75* | -213 | 43 | 61* | 80*
C/C(=C\C(=O)c1ccc(C)cc1)Nc1cccc(O)c1 | -11 | -9 | -184 | -186 | -188 | -7 | x | x
CC(C)(C)c1ccc(C(=O)Nc2ccc(F)cc2)s1 | -3 | -90 | -181 | -184 | 9 | -171 | x | x
CCn1c(C)cc(C(=O)COC(=O)c2ccccc2[N+](=O)[O-])c1C | 32 | 87* | 96* | 59* | 41* | 94* | 96* | 53* | 697 NFkB conf=47*
CC(C)OC(=O)c1sc2nc(-c3ccccc3)ccc2c1N | 4 | 9 | 52* | -290 | -276 | -8 | 45* | 180* | 697 NFkB conf=-81
Cc1ccsc1C(=O)Nc1nc2ccccc2[nH]1 | 44 | -72 | -137 | -157 | -198 | -67 | x | x
CC[C@@]1(C(=O)OC)N[C@H](CN(C)C(C)=O)[C@@H]2C(=O)N(Cc3ccccc3)C(=O)[C@@H]21 | x | 0 | 1 | 13 | 10 | x | x | x
CC(=O)C[C@H]1c2cc(F)ccc2S(=O)(=O)N1c1ccc(N(C)C)cc1 | 6 | -3 | 20 | 14 | 1 | x | x | x
COc1ccc(CCNc2cc(N3CCN(C(=O)c4ccccc4F)CC3)ccc2[N+](=O)[O-])cc1OC | 104* | -13 | 53* | 58* | -16 | 67* | 35 | 79*
COc1ccc(N=C2S/C(=C\c3ccc(N4CCOCC4)o3)C(=O)N2CCc2c[nH]c3ccccc23)cc1 | 105* | x | 95* | 100* | -38 | 39 | 99* | 2
CCCCOc1ccccc1NC(=O)Cn1c(-c2nonc2N)nc2ccccc21 | 59 | 31 | 90* | 59* | 35* | 30 | 20 | x | 697 NFkB conf=-56
O=C(Nc1ccccc1)Nc1ncc([N+](=O)[O-])s1 | x | -110 | -26 | -80 | -260 | x | x | x | 697 NFkB conf=-351
CCOC(=O)c1c(-c2ccccc2)oc2ccc(OCC)cc12 | -1 | 8 | 4 | -9 | 14 | x | x | x
Cc1ccc(S(=O)(=O)Oc2cccc([N+](=O)[O-])c2)cc1 | x | -5 | x | x | x | x | x | x
SMILES | Beta apoptosis | Gli-Sufu antag | Mdm2-MdmX inh | Jurkat NFkB inh | 697 NFkB inh | Jurkat NFkB conf | Mdm2 MdmX conf | Full FLuc ctr | others
CCOc1ccc(C(C)=O)cc1COc1cccnc1[N+](=O)[O-] | -6 | -27 | 58* | 54* | -11 | 19 | 57* | 45*
c1ccc(-c2nc3cc4ccccc4cc3[nH]2)nc1 | 44 | -122 | -21 | -59 | -272 | x | x | x | 697 NFkB conf=-315
Brc1cccc(CNc2nc3ccccc3n2CCN2CCOCC2)c1 | 1 | 20 | -6 | 7 | -34 | x | x | x
Oc1ccc2ccccc2c1/C=N/Nc1nnc(-c2ncc[nH]2)c2ccccc12 | 107* | 63* | 81* | 71* | -7 | 77* | 83* | 55*
CCCCNc1cc(C)nc(NCc2ccccc2)n1 | 104* | -32 | 67* | 70* | -37 | 21 | 60* | 39*
C=CC[n+]1c(/C=C2\C=Cc3cc(C)ccc3N2CC)ccc2ccccc21 | 109* | 90* | 85* | 78* | 32 | 28 | 70* | 28
O=C(NCCc1ccccc1)c1ccc2c(c1)OCCO2 | 3 | 34 | 84* | 54* | 22 | 70* | 85* | 28
COc1cc(/C=C2\SC(=Nc3ccc(O)cc3)NC2=O)cc(OC)c1OC | 11 | -2 | 52* | 59* | 2 | 1 | 65* | 28
CCCCC(=O)NC(c1ccc(C(C)C)cc1)c1ccc2cccnc2c1O (configuration not stated) | x | 51 | 78* | 61* | -29 | 82* | 88* | 19
Cc1ccc2[nH]c3c(c2c1)CCCC3NC(=O)CCl (configuration not stated) | -18 | 28 | 80* | 97* | -262 | 95* | 31 | 18 | 697 NFkB conf=-52
COc1cccc(CC2(CO)CCCN(Cc3ccc(C)s3)C2)c1 (configuration not stated) | 0 | 1 | 1 | 11 | -4 | x | x | x
CC(=O)c1cccc(Nc2nc(-c3ccccc3)cs2)c1 | -3 | -139 | -351 | -265 | -222 | -103 | x | x
CCN(CC)c1ccc(/C=N/NC(=O)c2nnn(-c3nonc3N)c2C(C)C)c(O)c1 | 91* | 92* | 72* | 63* | -6 | 50* | 88* | 16

Source: PubChem
